SMN2 splice enh: qHTS Assay for Enhancers of SMN2 Splice Variant Expression | HEK293 SMN2-luciferase splicing reporter, luminescence, 30-36 h | Potency, µM (top dose mostly 46.1 µM), for the others: at the highest dose activity change, positive = activation, hits mostly activators | 210,000 tested, 2.8% active | AID 1458, 2008; note: % of control where 0% means no effect; nearly all actives have a fitted effect of over 55% in size
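HEK293 cells carry an SMN2 minigene-luciferase reporter in which exon 7 inclusion puts luciferase in frame. Cells were seeded at 2000 cells/well, attached for 10-12 hours, then exposed to compounds for 30-36 hours at 37C before ONE-Glo luminescence.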
NPC1 prom act: qHTS Assay for NPC1 Promoter Activators | Huh7 NPC1 promoter luciferase reporter, 24 h | Potency, µM (highest dose often 9.22 µM), inactives show at the highest dose activation, actives largely listed as activators | 320,000 tested, 2.4% active | AID 485313, 2010; note: % of control where 0% means no effect; nearly all actives have a fitted effect of over 60% in size
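Stable NPC1-promoter luciferase Huh7 line; cpd (DMSO) 24 h, 37 °C, 5% CO2; Amplite luciferase reagent 10 min RT; luminescence readout. qHTS format.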
Rab9 promoter act: qHTS Assay for Rab9 Promoter Activators; Huh7 Rab9 promoter-luciferase reporter, luminescence, 24 h; Potency, µM (top dose mostly 9.22 µM), for the others: at the highest dose activation, negative = inhibition, usual class: activators; 320,000 tested, 2.8% active; AID 485297, 2010; note: % of control where 0% means no effect; nearly all actives have a fitted effect of over 60% in size
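Luminescence read-out: Huh7 cells stably expressing Rab9-luciferase, treated 24 h with compound at 37 °C, then lysed with luciferase reagent for 10 min at ambient before reading.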
ELG1 genotox: qHTS screen for small molecules that induce genotoxicity in human embryonic kidney (HEK293T) cells expressing luciferase-tagged ELG1 | HEK293T ELG1-luciferase reporter, luminescence, 16 h | Potency, µM (series often up to 46 µM), without a hit: at the top dose activity change, positive = activation, actives largely listed as activators | 330,000 tested, 1.3% active | AID 504466, 2011; note: % of control where 0% means no effect; nearly all actives have a fitted effect of over 60% in size
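16 hr compound incubation (37 °C, 5% CO2) of HEK293T cells carrying luciferase-tagged ELG1; luciferase then measured by ONE-Glo luminescence after 30 min at RT.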
FLuc modulator: qHTS profiling assay for firefly luciferase inhibitor/activator using purifed enzyme and Km concentrations of substrates (counterscreen for miR-21 project). Luciferin 4-monooxygenase (Photinus pyralis), P08659. 360,000 tested, 6.9% active. Potency, µM (titrated, usually from 57.5 µM), for inactives: top-dose activity change, negative = inhibition, actives largely listed as inhibitors. purified FLuc, Km substrates, luminescence inhibition;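 note: plate controls were vehicle for no effect and reference inhibitor for full effect; nearly all actives have a fitted effect of over 55% in size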
Target sequence (P08659 whole entry, looked up): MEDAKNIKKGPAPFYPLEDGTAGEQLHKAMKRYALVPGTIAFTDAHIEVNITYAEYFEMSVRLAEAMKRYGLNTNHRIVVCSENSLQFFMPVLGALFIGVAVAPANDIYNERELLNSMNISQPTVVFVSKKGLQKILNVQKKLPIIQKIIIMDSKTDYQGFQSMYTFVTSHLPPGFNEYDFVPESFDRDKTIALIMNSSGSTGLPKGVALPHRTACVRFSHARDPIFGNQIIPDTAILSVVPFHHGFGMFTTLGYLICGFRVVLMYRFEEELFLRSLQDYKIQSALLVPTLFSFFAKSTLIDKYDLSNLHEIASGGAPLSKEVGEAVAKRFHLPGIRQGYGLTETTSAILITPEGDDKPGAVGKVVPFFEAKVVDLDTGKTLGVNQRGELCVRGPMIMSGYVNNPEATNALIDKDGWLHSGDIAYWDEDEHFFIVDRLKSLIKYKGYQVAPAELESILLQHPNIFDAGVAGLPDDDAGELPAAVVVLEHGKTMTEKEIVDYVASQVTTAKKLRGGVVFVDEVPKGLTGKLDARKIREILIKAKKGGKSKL
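Biochemical qHTS of compounds, final roughly 60 µM downward over six points, against 10 nM purified firefly luciferase using Km concentrations of substrates (10 uM D-luciferin, 10 uM ATP) in Tris acetate pH 7.5 buffer; luminescence output.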
Luc counter: Counterscreen for Luciferase (Kinase-Glo TM) Inhibition; Luciferin 4-monooxygenase (Photuris pensylvanica), Q27757; Kinase-Glo luciferase, ATP luminescence, 8 min; Potency, µM (top dose mostly 38.3 µM), inactives show top-dose activity change, negative = inhibition, most hits filed as inhibitors; 200,000 tested, 0.28% active; note: % is set by controls: 0 for no effect and ±100 for the full control effect; nearly all actives have a fitted effect of over 60% in size
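Kinase-Glo luciferase light output from ATP and luciferin was measured with 10 uM ATP, within the enzyme's linear range. Buffer: 50 mM imidazole pH 7.2, 50 mM KCl, 7 mM MgCl2, 0.01% Tween 20, 0.05% BSA; luminescence read after 8 min at ambient temperature.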
* marks the source's active call; other numbers are inactive results; u = inconclusive; x = no result given; [ ] = another dose, or the depositor's remark. Compounds with a hit are over-represented: about 7.3% of the library has one in this group of screens. Calls come from the whole dose curve; as a rule, active = well fitted curve in the direction sought with a large enough effect; inconclusive = small, poorly fitted or top-dose-only effect, or another doubt; inactive = no such curve, though single readings can be large; an effect the other way counts as inactive or inconclusive. Potency is the fitted concentration of half-maximal effect.

SMILES	SMN2 splice enh	NPC1 prom act	Rab9 promoter act	ELG1 genotox	FLuc modulator	Luc counter
Cc1sc2nc3ccc(N4CCCC4)nn3c(=O)c2c1C	x	u	17%	2%	12µM*	x
COC(=O)C1=C(C(=O)OC)[C@@H]2N(C)c3ccc(OC)cc3[C@@]23C[C@@H](C(=O)OC)N(S(=O)(=O)c2ccc(C(F)(F)F)cc2)C3=N1	4%[9.22 µM]	x	x	x	x	-1%[7.66 µM]
c1ccc(-n2ncc3c(NCCCN4CCOCC4)ncnc32)cc1	u	3.2µM*	4µM*	u	24µM*	-2%
CCCNC(=O)c1oc2ccc3c(c2c1C)C(=O)CC(C)(C)O3	13µM*	1.8µM*	1.8µM*	u	2.4µM*	-7%
COc1cc(NC(=O)CCCc2nnc3n(CC(C)C)c(=O)c4sccc4n23)cc(OC)c1	x	x	x	x	3%	x
CC(C)CN1C(=O)c2ccc(NC(=O)c3cccs3)cc2C1=O	21%	29%	u	28%	9.5µM*	-5%
Cc1ccc(-c2cc(C(=O)Nc3ccc(S(=O)(=O)Nc4onc(C)c4C)cc3)c3ccccc3n2)cc1	27%	-2%	4%	1%	13µM*	9%
CCc1cccc(-n2nnc(-c3nc(-c4ccccc4Cl)no3)c2N)c1	x	x	x	x	-3%	x
CCC1(c2ccc(F)cc2)NC(=O)N(CC(=O)Nc2ccc3c(c2)OCCO3)C1=O (stereo unspecified)	x	x	x	0%	x	x
CCN(C(=O)Cn1cnc2onc(-c3ccc(F)cc3)c2c1=O)c1cc(C)ccc1C	x	x	x	x	-1%	x
CCOC(=O)/C(C#N)=C/c1ccc(-c2ccc(Br)cc2)o1	12%	x	x	x	6.7µM*	x
COc1ccccc1CNC(=O)c1cnc2sc(N3CCCCCC3)nn2c1=O	x	x	x	x	-14%	x
CCS(=O)(=O)c1ccc2oc(Nc3ccccc3C)nc2c1	u	3.5µM*	3.5µM*	u	13µM*	u
O=C(Nc1ccc2c(c1)OCCO2)c1cccc(S(=O)(=O)N2CCOCC2)c1	u	u	4.5µM*	u	u	2%
Cc1ccc(N2C(=O)CC3(CCCC3)CC2=O)cc1	x	2%	12%	10%	11µM*	x
CCOc1ccc(-c2nnc(SCC(=O)N3CCCC3)o2)cc1	x	u	u	u	21µM*	x
CCOc1ccc(-c2ccc(SC)nn2)cc1	0.79µM*	0.63µM*	0.32µM*	u	0.48µM*	3.2µM*
COc1ccc2cc3cc(C(=O)N4CCCC(C)C4)oc3nc2c1 (stereo unspecified)	x	2.5µM*	2µM*	u	5.4µM*	x
O=c1[nH]c(-c2ccncc2)nc2ccccc12	9%	1%	-1%	-2%	u	1%
CCOc1ccc(CCNC(=O)c2nc(-c3cccc(F)c3)n3c2CCCCC3)cc1OCC	x	x	x	x	-8%	x
Cc1cc(O)c(NC(=O)c2ccc(Br)o2)cc1C	14µM*	20%	17%	u	u	-7%
Oc1ccc2ccccc2c1N=Nc1ccccn1	-79%	u	-27%	1%	15µM*	-6%
Cc1csc(NC(=O)c2cccs2)n1	11µM*	u	u	u	u	-19%
CCN(CC)c1ccc2cc(NC(=O)CCC(=O)O)c(=O)oc2c1	-55%	-23%	-28%	-12%	6.7µM*	2%
Cc1nonc1C1CCCN1C(=O)c1cc(COc2ccc(F)cc2F)on1 (stereo unspecified)	x	u	2.2µM*	u	9.5µM*	-3%
SMILES	SMN2 splice enh	NPC1 prom act	Rab9 promoter act	ELG1 genotox	FLuc modulator	Luc counter
O=C(Oc1ccc(C(=S)N2CCC(O)CC2)cc1)c1ccc(Cl)cc1	3%	-2%	4%	0%	5.4µM*	-1%
Cc1cccc(/C(N)=N/OC(=O)CCc2ccccc2)c1	x	19%	u	13%	21µM*	x
COc1ccc(-c2cc(C(=O)N3CCOCC3)no2)cc1OC	21%	u	22%	u	u	-4%
C=CCN(C(=O)CSC1=NC(=O)CN1C(C)=O)c1nc(C)c(-c2ccccc2)s1	u	6%	-36%	10%	6.7µM*	2%
Cc1ccc(-c2nnc(/C=C/c3ccccc3)o2)cc1	18µM*	22%	18%	u	17µM*	-3%
CCCn1c(C)cc(C(=O)CN2C(=O)c3cccc(N)c3C2=O)c1C	u	2.8µM*	3.2µM*	u	2.7µM*	-4%
COC(=O)CCC(=O)c1oc2ccc(Br)cc2c1N	11%	21%	19%	u	7.6µM*	0%
c1ccc(CNc2ccnc(-c3ccoc3)n2)cc1	-3%	x	x	x	x	-3%
Cc1cccc(NC(=O)c2sc3nc(-c4ccccc4)cn3c2C)n1	-53%	16%	1%	-6%	u	5%
Nc1c(C(=O)Nc2cccc(F)c2)c2ccccn2c1C(=O)c1ccccc1	1%	x	x	x	-1%	x
CCOc1ccccc1NC(=O)N(Cc1ccc(F)cc1)C1CCN(CC)CC1	x	x	x	x	0%	x
Cc1cc(C)n2nc(-c3cccc(Br)c3)cc2n1	x	u	u	u	8.5µM*	x
COC(=O)COc1ccc2cc(-c3ccccc3)c(=O)oc2c1	x	0%	-6%	-1%[9.26 µM]	12µM*	x
COc1ccc(N2CCN(c3oc(/C=C/c4cc(OC)c(OC)c(OC)c4)nc3C#N)CC2)cc1	-10%	x	x	x	-5%	x
COc1ccc(S(=O)(=O)N(CCc2ccccc2)CC(=O)NCc2ccccc2)cc1OC	-13%	x	x	x	-10%	x
c1ccc2[nH]c(-c3cscn3)nc2c1	13µM*	u	u	u	13µM*	-18%
O=C(O)CSc1cc(C(=O)c2ccccc2O)cn2c(=O)c3c(-c4ccccc4)csc3nc12	-2%	-4%	1%	0%	15µM*	-1%
CC(C)(C)n1ncc2c(=O)n(Cc3cccc(C#N)c3)cnc21	x	x	x	x	3%	x
COc1ccc2oc(=O)c(-c3nc4ccc(C)cc4[nH]3)cc2c1	x	x	x	x	-3%	x
CC(=O)Oc1ccc(/C=C/c2nc3ccccc3c(=O)o2)cc1	x	u	u	4%	0.43µM*	x
COc1cccc(-c2nnc(SCC(=O)N3CCCCC3)o2)c1	25%	x	x	x	u	x
COc1ccc(-c2nc(Cn3c(SCc4ccc(C)cc4)nc4ccncc43)c(C)o2)cc1OC	16%	14%	u	0%	1.7µM*	-11%
CCC(Oc1ccccc1)C(=O)Nc1ccccc1OCc1cc(=O)n2ccccc2n1 (stereo unspecified)	x	x	x	x	6%	x
COc1ccc(OC)c(/C(C)=N/Nc2ccc(C(=O)O)cc2)c1	x	3%	14%	u	-2%	x
C/C(=N\Nc1nc(C)cc(C)n1)c1ccc(C)o1	x	1%	-3%	1%	-15%	x
